According to PubChem BioAssay (NCATS):
Where “and” joins values, the source holds several entries; their conditions need not be identical. Equal values may be shown once. Inconclusive results are not listed. Calls of active or inactive are those of the source. Calls come from the whole dose curve; as a rule, active = well fitted inhibition curve with a large enough effect; inconclusive = small, poorly fitted or top-dose-only effect; inactive = flat fitted curve, though single readings scatter.

Each compound was assayed on CRL-7250 (assay: Cytotoxic Profiling of Annotated Libraries Using Quantitative High-Throughput Screening (AID 1296008; note: nearly all actives have a fitted effect of over 60% in size)). Conditions: Five cell lines viability, CellTiter-Glo ATP luminescence, 48-72 h; max response: active compounds read low.
In short: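 Cells exposed to compounds for 48 or 72 hr at 37 degrees Celsius. Viability read as ATP-coupled luminescence with CellTiter-Glo after 10 min at room temperature.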
% is set by controls: 0 for no effect and ±100 for the full control effect; potency is the fitted concentration of half-maximal effect.

SMILES | Potency | max response | outcome
Cc1cc(C(=O)Nc2cc(Nc3ccc4c(/C=C/c5ccccn5)n[nH]c4c3)ccc2F)n(C)n1 | 18.4 µM (active) |  | 
CC1CCC/C=C/C(=O)c2c(O)cc(O)cc2CC(=O)O1 (centres undefined) | 7.31 µM (active) |  | 
Nc1ncnc2c1nc(Cl)n2C1OC2COP(=O)(O)OC2C1O (centres undefined) | 6.51 µM (active) |  | 
C=C1C(=O)O[C@@H]2[C@H]1CC(=O)[C@H](C)[C@@](O)(C(=O)/C=C/C)[C@H]2OC(=O)C(C)CC (some centres undefined) | 7.18 µM (active) |  | 
CN1CCN(C2CCN(C(=O)Nc3cc(Oc4ccc(NC(=O)C5(C(=O)Nc6ccc(F)cc6)CC5)c(F)c4)ccn3)CC2)CC1 | 9.2 µM (active) |  | 
O=C(NO)c1cnc(N2CCN(S(=O)(=O)c3ccc4ccccc4c3)CC2)nc1 | 7.96 µM (active) |  | 
C=C1CC2OC(=O)C(=C)C2C(OC(=O)/C(C)=C\C)CC2(C)OC1=CC2=O (centres undefined) | 14.3 µM (active) |  | 
Cc1cc(Nc2nc(-c3ccccc3)nc3ccccc23)n[nH]1 | 5.17 µM (active) |  | 
COc1cc(C(N)=O)nc(-c2ccccn2)c1O |  | -12.9% (inactive) | 
C#CC(=O)N(c1ccc(OC)cc1OC)C(C(=O)NCC(=O)OCC)c1cccs1 (centres undefined) | 0.206 µM (active) |  | 
CC(=O)OC(C)(C)/C=C/C(=O)C(C)(O)C1C(O)CC2(C)C3CC=C(C(C)(C)C(=O)O)C(CC(=O)O)C3(C)C(=O)CC12C (centres undefined) |  | 2% (inactive) | 
Cc1noc(-c2ccc(-c3ccc(CC(=O)O)cc3)cc2)c1NC(=O)O[C@H](C)c1ccccc1Cl |  | -11.1% (inactive) | 
c1ccc(-c2ccc(CNc3nc(-c4ccccn4)nnc3-c3ccccc3)cc2)cc1 | 5.8 µM (active) |  | 
Cn1nc(-c2ccc(C(F)(F)F)cc2)nc2c(=O)n(C)c(=O)nc1-2 | 14.6 µM (active) |  | 
CNC(=O)[C@@H](c1ccccc1)N1CCc2cc(OC)c(OC)cc2[C@@H]1CCc1ccc(C(F)(F)F)cc1 |  | -4.36% (inactive) | 
Cc1cccc(-c2[nH]ncc2-c2ccnc3ccccc23)n1 |  | -17.2% (inactive) | 
Cc1[nH]c(/C=C2\C(=O)Nc3ccc(S(=O)(=O)N(C)c4cccc(Cl)c4)cc32)c(C)c1C(=O)N1CCN(C)CC1 |  |  | inactive
N#Cc1ccc(O[C@@H]2c3ccccc3C[C@H]2N2CCC[C@@H](N)C2)c(Cl)c1 |  | -27.9% (inactive) | 
O=C(Nc1cccnn1)N1CCN(c2nccc(-c3ccc(F)c(F)c3)n2)CC1 |  | -5.59% (inactive) | 
C=C1C(=O)O[C@@H]2C(OC(=O)/C(C)=C\C)/C(C)=C\C(=O)/C=C(\C)C[C@H](O)[C@@H]12 (some centres undefined) | 10.1 µM (active) |  | 

SMILES | Potency | max response | outcome
Cc1[nH]c2ccc(F)cc2c1-c1nc2c3cccnc3c3ncccc3c2[nH]1 | 3.66 µM (active) |  | 
O=S(=O)(Nc1cc(Cl)c(Oc2cnc3ccccc3c2)c(Cl)c1)c1ccc(Cl)cc1Cl |  |  | inactive
COC1CC(O[C@H]2CC[C@]3(C)C4CC[C@@]5(C)C(=O)[C@]4(CC[C@@H]3C2)CC[C@@H]5C2=CC(=O)OC2)OC(C)C1OC1OC(COC2OC(CO)C(O)C(O)C2O)C(O)C(O)C1O (some centres undefined) | 1.55 µM (active) |  | 
C[C@H](Nc1ncnc2nc[nH]c12)c1cc2cccc(Cl)c2c(=O)n1-c1ccccc1 |  | -26.4% (inactive) | 
CC(C)(O)/C=C/C(=O)[C@](C)(O)[C@H]1[C@H](O)C[C@@]2(C)[C@@H]3CC=C4[C@@H](C[C@H](O[C@@H]5O[C@H](CO)[C@@H](O)[C@H](O)[C@H]5O)C(=O)C4(C)C)[C@]3(C)C(=O)C[C@]12C |  | -1.87% (inactive) | 
CCOc1cc(C(C)(C)C)ccc1C1=N[C@@](C)(c2ccc(Cl)cc2)[C@@](C)(c2ccc(Cl)cc2)N1C(=O)N1CCN(CC(=O)N2CCOCC2)CC1 | 14.8 µM (active) |  | 
Cc1cc2c(F)c(Oc3ncnn4cc(OCC(C)OC(=O)C(C)N)c(C)c34)ccc2[nH]1 (centres undefined) |  | -5.94% (inactive) | 
C=CC(=O)Nc1cccc(Nc2nc(Nc3ccc(OCCOC)cc3)ncc2F)c1 | 5.17 µM (active) |  | 
COc1cc(C[C@H]2C(=O)OC[C@@H]2Cc2ccc(OC)c(OC)c2)ccc1O | 0.508 µM (active) |  | 
Cc1cc2c(cc1N1C(=O)c3cccc4c(CCCO)ccc(c34)C1=O)n(C)c(=O)n2C |  | -31.8% (inactive) | 
CC(=O)C1=C(O)C=C2Oc3c(C(C)=O)c(O)c(C)c(O)c3[C@]2(C)C1=O |  |  | inactive
C=C(C)C(=O)O[C@H]1[C@H]2C(=C)C(=O)O[C@@H]2C[C@@H](C)[C@@H]2O[C@@H]2C(=O)[C@](C)(O)[C@@H]1OC(=O)C(=C)C | 7.09 µM (active) |  | 
Cc1nc(C#Cc2ccnc(Cl)c2)c(C)n1-c1ccc(F)cc1 | 18.4 µM (active) |  | 
C=C1C(=O)O[C@H]2C3=C(C)CCC[C@]3(C)C(=O)C[C@@H]12 | 18.4 µM (active) |  | 
O=C1NC(=O)C(c2cnc3ccccn23)=C1c1cn2c3c(cc(F)cc13)CN(C(=O)N1CCCCC1)CC2 | 46.1 nM (active) and 33.1 nM (active) |  | 
COC(=O)C1=COC(O[C@@H]2O[C@H](CO[C@@H]3O[C@H](COC(=O)/C=C\c4ccc(O)cc4)[C@@H](O)[C@H](O)[C@H]3O)[C@@H](O)[C@H](O)[C@H]2O)C2C(CO)=CCC12 (some centres undefined) |  | -64.3% (inactive) | 
CC1CCCC[C@H]2C(=O)C=C[C@H](O)[C@@H]2CC(=O)O1 (some centres undefined) | 8.2 µM (active) |  | 
CCn1c(N)c(C(=O)NC)c(=O)c2ccc(C#CC(C)(O)COC)nc21 (centres undefined) |  | -33.6% (inactive) | 
COC1CC(O[C@H]2CC[C@]3(C)C4CC[C@]5(C)C(C6=CC(=O)OC6)=CCC56OC46CC[C@@H]3C2)OC(C)C1O[C@@H]1O[C@H](CO[C@@H]2O[C@H](CO)[C@@H](O)[C@H](O)[C@H]2O)[C@@H](O)[C@H](O)[C@H]1O (some centres undefined) | 1.55 µM (active) |  | 
